{"source": "paper PMC4336329", "about": "(PLoS ONE, 2015)", "note": "Out of some 310,000 compounds screened, about 14,000 (4.5%) showed an effect of 50% or more. The effect is printed as a negative number. The sample as a whole holds a higher share of strong results than the screen did.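 Note: peak tail current of the secondary pulse compared with the same well before compound.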", "data": [{"molecular_target": "human ether-à-go-go-related gene (hERG) potassium channel (human, UniProt Q12809)", "sequence (Q12809 whole entry, looked up)": "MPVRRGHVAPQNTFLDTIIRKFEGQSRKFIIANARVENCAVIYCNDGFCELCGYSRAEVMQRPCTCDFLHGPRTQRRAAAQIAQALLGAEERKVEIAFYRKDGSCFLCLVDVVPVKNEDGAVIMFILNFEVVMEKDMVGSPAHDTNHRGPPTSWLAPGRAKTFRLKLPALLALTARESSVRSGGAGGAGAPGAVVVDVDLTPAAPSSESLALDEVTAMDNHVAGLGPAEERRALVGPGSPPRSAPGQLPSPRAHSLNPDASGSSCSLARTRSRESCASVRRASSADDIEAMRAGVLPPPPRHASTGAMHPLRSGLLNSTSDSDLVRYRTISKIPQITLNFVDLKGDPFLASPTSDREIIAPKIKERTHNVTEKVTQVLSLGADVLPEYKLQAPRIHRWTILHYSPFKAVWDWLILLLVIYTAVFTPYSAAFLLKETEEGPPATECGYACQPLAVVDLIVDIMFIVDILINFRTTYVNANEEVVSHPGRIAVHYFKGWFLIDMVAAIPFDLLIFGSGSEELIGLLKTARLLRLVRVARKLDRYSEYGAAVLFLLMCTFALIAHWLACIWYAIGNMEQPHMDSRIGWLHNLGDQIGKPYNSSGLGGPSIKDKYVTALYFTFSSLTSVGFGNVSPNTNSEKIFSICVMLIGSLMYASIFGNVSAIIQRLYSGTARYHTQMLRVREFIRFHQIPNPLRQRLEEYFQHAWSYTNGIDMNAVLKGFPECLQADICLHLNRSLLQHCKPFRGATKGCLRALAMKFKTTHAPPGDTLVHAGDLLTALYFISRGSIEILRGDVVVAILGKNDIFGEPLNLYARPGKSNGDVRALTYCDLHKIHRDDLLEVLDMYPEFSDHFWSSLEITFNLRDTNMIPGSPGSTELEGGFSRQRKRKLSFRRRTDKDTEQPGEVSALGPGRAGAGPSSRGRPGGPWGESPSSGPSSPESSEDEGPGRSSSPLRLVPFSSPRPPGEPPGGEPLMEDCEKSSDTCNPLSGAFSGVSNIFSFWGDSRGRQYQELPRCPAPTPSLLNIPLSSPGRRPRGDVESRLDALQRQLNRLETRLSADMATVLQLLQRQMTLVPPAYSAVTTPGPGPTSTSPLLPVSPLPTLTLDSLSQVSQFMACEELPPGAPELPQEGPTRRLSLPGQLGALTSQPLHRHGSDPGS", "test": "primary screen, population patch clamp on CHO cells stably expressing hERG; higher = less effect of the substance", "method": "Briefly, Chinese hamster ovary (CHO) cells stably expressing the hERG channel were dislodged from tissue culture flasks and dispensed into PPC plates. […] During the recording, background leak currents were estimated by a 100 ms step to -80 mV from an initial holding potential of -70 mV and subtracted from the subsequent current measurement. The campaign was conducted in two phases using slight differences in recording protocol. In the first phase, the initial voltage pulse used a 100 ms step to -30 mV from a holding potential of -70 mV, a 2 s conditioning step to +25 mV, and a 2 s test step to -30 mV. During the second phase of the screen, the potential during the conditioning step was raised to +45 mV. In both phases of the campaign, a secondary voltage pulse was applied using the same parameters as the second phase initial pulse. The initial and secondary pulses were applied in the absence of compound, and upon application of 1 μM and 10 μM test concentrations. […]", "units": {"hERG current change (%, negative = inhibition) at 10uM": "%"}, "values": [{"smiles": "Cc1ccc(C2(O)CN(c3ccccc3)C3=[N+]2CCS3)cc1.[Br-]", "note": "(stereo not drawn)", "hERG current change (%, negative = inhibition) at 10uM": -32.6}, {"smiles": "CCC1CCCCN1C(=O)CCS(=O)(=O)c1ccccc1", "note": "(stereo not drawn)", "hERG current change (%, negative = inhibition) at 10uM": 13.7}, {"smiles": "COCCNC(=O)C(c1cccc(OC)c1)N(C(=O)Cn1nnc2ccccc21)c1cccnc1", "note": "(stereo not drawn)", "hERG current change (%, negative = inhibition) at 10uM": 7.66}, {"smiles": "Cc1cccc(-c2ccc(NC(=O)C3CCN(CC4CC4)CC3)cc2)c1", "hERG current change (%, negative = inhibition) at 10uM": -70.9}, {"smiles": "NC(=O)[C@@H]1CCCN1Cc1nc(Cc2ccccc2Cl)no1", "hERG current change (%, negative = inhibition) at 10uM": 14.5}, {"smiles": "Fc1ccc(CCNCc2ccc(Br)cc2)cc1", "hERG current change (%, negative = inhibition) at 10uM": -53.8}, {"smiles": "COc1ccc(CN(C)C(=S)Nc2ccc(OC(F)F)cc2)cc1", "hERG current change (%, negative = inhibition) at 10uM": -58.9}, {"smiles": "Cc1ccc(/C=C/C(=O)NCCc2c[nH]c3ccccc23)o1", "hERG current change (%, negative = inhibition) at 10uM": -7.78}, {"smiles": "O=C(CN1CCN(S(=O)(=O)c2ccc(Br)cc2)CC1)N/N=C/c1ccco1", "hERG current change (%, negative = inhibition) at 10uM": -56.9}, {"smiles": "CCN1CCN(C(c2cccs2)C(C)NC(=S)Nc2cccc(C)c2C)CC1", "note": "(stereo not drawn)", "hERG current change (%, negative = inhibition) at 10uM": -72.9}, {"smiles": "N#Cc1ccc(OCC(O)CN2CCN(c3ncc(C(F)(F)F)cc3Cl)CC2)cc1", "note": "(stereo not drawn)", "hERG current change (%, negative = inhibition) at 10uM": -74.6}, {"smiles": "CN(C)CCCN(C(=O)COc1ccccc1)c1nc2c(F)cccc2s1.Cl", "hERG current change (%, negative = inhibition) at 10uM": -81.2}, {"smiles": "COC(=O)CCCC1=CC2=CC(=O)C(C)(OC(=O)c3cccs3)C(=O)C2=CN1CCc1c[nH]c2ccccc12", "note": "(stereo not drawn)", "hERG current change (%, negative = inhibition) at 10uM": 15}, {"smiles": "O=C(Nc1ccc(S(=O)(=O)N2CCCC2)cc1)c1ccc(Br)o1", "hERG current change (%, negative = inhibition) at 10uM": 14.8}, {"smiles": "CC(NC(=O)COc1ccc([N+](=O)[O-])cc1)c1ccccc1", "note": "(stereo not drawn)", "hERG current change (%, negative = inhibition) at 10uM": -34.5}, {"smiles": "Cc1ccc(/C(N)=N/OC(=O)CSc2ccccc2)cc1", "hERG current change (%, negative = inhibition) at 10uM": -5.49}, {"smiles": "COc1ccc(-c2nnc(SCC#N)o2)cc1", "hERG current change (%, negative = inhibition) at 10uM": 11.3}, {"smiles": "CCOC(=O)/C=c1\\s/c(=C\\c2c(OC)ccc3ccccc23)c(=O)n1CC(=O)NCC1CCCO1", "note": "(stereo not drawn)", "hERG current change (%, negative = inhibition) at 10uM": 2.13}, {"smiles": "COc1ccc(CC(=O)N/N=C/c2cccn2-c2ccc([N+](=O)[O-])cc2)cc1OC", "hERG current change (%, negative = inhibition) at 10uM": -37.9}, {"smiles": "CCCOc1cc(C)c(S(=O)(=O)NC2CC(C)(C)NC(C)(C)C2)cc1C", "hERG current change (%, negative = inhibition) at 10uM": -15}, {"smiles": "COc1ccc(N2CCN(C(=O)c3cn(Cc4ccccc4)nc3-c3cccnc3)CC2)cc1", "hERG current change (%, negative = inhibition) at 10uM": -33.3}, {"smiles": "COc1cccc(NC(=O)N2CCC(n3nnc4ccccc43)CC2)c1", "hERG current change (%, negative = inhibition) at 10uM": -18.8}, {"smiles": "O=[N+]([O-])c1cc(-c2nnc(N3CCOCC3)c3ccccc23)ccc1N1CCOCC1", "hERG current change (%, negative = inhibition) at 10uM": -40.3}, {"smiles": "Cc1ccc(OCC(O)Cn2c(N3CCCCC3)nc3c2c(=O)[nH]c(=O)n3C)cc1", "note": "(stereo not drawn)", "hERG current change (%, negative = inhibition) at 10uM": 9.46}, {"smiles": "CCOC(=O)C1(Cc2ccc(Cl)cc2)CCN(C(=O)c2cc(C)nc(C)n2)CC1", "hERG current change (%, negative = inhibition) at 10uM": -38.1}, {"smiles": "O=C(c1ccc(F)c(S(=O)(=O)N2CCOCC2)c1)N(CCc1ccccc1)Cc1ccccc1", "hERG current change (%, negative = inhibition) at 10uM": -68.3}, {"smiles": "c1ccc(Cc2noc(CN3CCC(CN4CCOCC4)CC3)n2)cc1", "hERG current change (%, negative = inhibition) at 10uM": 4.64}, {"smiles": "Cc1cc(N2CCN(C/C=C/c3ccccc3)CC2)n2ncnc2n1", "hERG current change (%, negative = inhibition) at 10uM": -71.5}, {"smiles": "Cc1ccc(OCC(O)Cn2c(N3CCOCC3)nc3c2c(=O)[nH]c(=O)n3C)cc1", "note": "(stereo not drawn)", "hERG current change (%, negative = inhibition) at 10uM": -16.1}, {"smiles": "Cc1cccc(NC(=O)c2cccc(N3C(=O)C4C5CCC(C5)C4C3=O)c2)c1C", "note": "(stereo not drawn)", "hERG current change (%, negative = inhibition) at 10uM": -7.75}, {"smiles": "COC(=O)c1ccccc1C(=O)N1CCCC(CNC(=O)c2ccc(F)cc2)C1", "note": "(stereo not drawn)", "hERG current change (%, negative = inhibition) at 10uM": 11.2}, {"smiles": "COc1ccc(S(=O)(=O)N2CCN(C)CC2)cc1C(=O)Nc1ccccc1", "hERG current change (%, negative = inhibition) at 10uM": 1.79}, {"smiles": "O=C(NCc1ccc(F)cc1)c1c2c(nc3ccccc13)CCN(Cc1ccccc1)C2", "hERG current change (%, negative = inhibition) at 10uM": -22.2}, {"smiles": "Cc1ccccc1N1CCN(C2CCCN(C(=O)CCc3c(C)noc3C)C2)CC1", "note": "(stereo not drawn)", "hERG current change (%, negative = inhibition) at 10uM": -46.3}, {"smiles": "COCCn1nnnc1C(c1ccc(OC)cc1OC)N1CCN(c2ccccc2)CC1", "note": "(stereo not drawn)", "hERG current change (%, negative = inhibition) at 10uM": -70.8}, {"smiles": "COc1ccc(OC)c(-n2cnc3cc(C(=O)O)ccc32)c1", "hERG current change (%, negative = inhibition) at 10uM": 3.06}, {"smiles": "CCOc1nc(Nc2ccc(F)cc2)nc(N2CCN(c3ccc(OC)cc3)CC2)n1", "hERG current change (%, negative = inhibition) at 10uM": -14.7}, {"smiles": "CN1CCN(c2ccc(NC(=O)c3cc([N+](=O)[O-])ccc3N3CCOCC3)cc2)CC1", "hERG current change (%, negative = inhibition) at 10uM": -2.4}, {"smiles": "Cc1cc(C)cc(NC(=S)N2CCN(C(=O)c3ccco3)CC2)c1", "hERG current change (%, negative = inhibition) at 10uM": -0.347}, {"smiles": "Cc1ccc2c(c1)C1CN(C)CCC1N2C(=O)/C(C#N)=C/c1ccc2c(c1)OCO2", "note": "(stereo not drawn)", "hERG current change (%, negative = inhibition) at 10uM": -21.2}, {"smiles": "O=C(NCCCN1CCCC1)Nc1ccccc1[N+](=O)[O-]", "hERG current change (%, negative = inhibition) at 10uM": 18.1}, {"smiles": "CCc1nnc(NC(=O)CCC(=O)N2CCN(CCOc3ccc(C)cc3)CC2)s1", "hERG current change (%, negative = inhibition) at 10uM": -20.2}, {"smiles": "CC(C)(C)c1ccc(OC(=O)N2CCOCC2)cc1", "hERG current change (%, negative = inhibition) at 10uM": 14}, {"smiles": "Cc1cc(F)ccc1N1CCC(N2CCN(C(C)C)C(CCO)C2)CC1", "note": "(stereo not drawn)", "hERG current change (%, negative = inhibition) at 10uM": -24.7}, {"smiles": "CCOc1ccccc1CN1CCC(n2nccc2NC(=O)CCc2ccccc2)CC1", "hERG current change (%, negative = inhibition) at 10uM": -38.6}, {"smiles": "Cc1cc(=O)[nH]c(SCc2cccc3cccnc23)n1", "hERG current change (%, negative = inhibition) at 10uM": 13.3}, {"smiles": "Cc1nnc(-c2cnn(C)c2N)n1Cc1ccc2c(c1)OCO2", "hERG current change (%, negative = inhibition) at 10uM": 5.96}, {"smiles": "Cc1ccc(C(=O)NCC(=O)OCC(=O)Nc2ccc(Cl)cc2C(F)(F)F)cc1C", "hERG current change (%, negative = inhibition) at 10uM": -4.47}, {"smiles": "c1ccc(CNCCC(Cc2ccccc2)c2ccco2)cc1", "note": "(stereo not drawn)", "hERG current change (%, negative = inhibition) at 10uM": -54.8}, {"smiles": "O=C(Nc1cccc(Cl)c1)C1CCN(C(=O)c2cccs2)CC1", "hERG current change (%, negative = inhibition) at 10uM": -16.8}, {"smiles": "COc1cc(OC)c(OC)cc1CN1CCCC(C(=O)c2ccccc2SC)C1", "note": "(stereo not drawn)", "hERG current change (%, negative = inhibition) at 10uM": -58.5}, {"smiles": "CN(CC(=O)Nc1ccccc1Br)C(=O)c1ccccc1-c1nc2ccccc2s1", "hERG current change (%, negative = inhibition) at 10uM": -26.3}, {"smiles": "Cc1cccc(N2CCN(CC(=O)NCC3CCCCC3)CC2)c1C.Cl", "hERG current change (%, negative = inhibition) at 10uM": -6.63}, {"smiles": "CN1C(=O)CC(c2ccccc2)C1=O", "note": "(stereo not drawn)", "hERG current change (%, negative = inhibition) at 10uM": 3.18}]}]}
